From PubChem BioAssay (NCI)
This is part of a sample that, as a whole, favours compounds with a hit. Of some 79,000 tested, about 15% had one in any assay. A number with no mark means an inactive call. Calls of active or inactive are those of the source. Cut-off read from the data, not from the text of the source: active = growth inhibition above about 70%; inactive = the rest.

How the values were obtained:
[1] = NCI Yeast Anticancer Drug Screen. Data for the rad50 strain (AID 155);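 note: 0% = growth of vehicle-only cultures of the same strain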; conditions: S. cerevisiae rad50 strain growth inhibition; at 50.0 µM; active compounds read high
How it was run: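 Relative growth inhibition (compound vs vehicle) was measured in yeast with a defined repair-gene alteration.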

[2] = NCI Yeast Anticancer Drug Screen. Data for the mec2-1 strain (AID 157); conditions: S. cerevisiae mec2-1 strain, at 50.0 µM, active compounds read high
How it was run: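 mec2-1 yeast strain, carrying an alteration in DNA damage repair or cell cycle control, was exposed to compounds; growth inhibition was measured relative to vehicle-treated controls.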

[3] = NCI Yeast Anticancer Drug Screen. Data for the sgs1 mgt1 strain (AID 161);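 note: 0% = growth of cultures given vehicle only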; conditions: S. cerevisiae sgs1 mgt1 strain, at 50.0 µM, active compounds read high
How it was run: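 Growth of a repair-deficient yeast mutant was monitored after compound treatment and expressed as inhibition relative to vehicle-treated cultures.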

[4] = NCI Yeast Anticancer Drug Screen. Data for the cln2 rad14 strain (AID 165);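 note: 0% = growth equal to vehicle treated cultures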; conditions: S. cerevisiae cln2 rad14 strain, at 50.0 µM, active compounds read high
How it was run: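 Yeast carrying cln2 and rad14 alterations (cell cycle control and DNA damage repair) were exposed to compounds. Growth inhibition was measured against vehicle-treated controls.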

[5] = NCI Yeast Anticancer Drug Screen. Data for the bub3 strain (AID 167); conditions: S. cerevisiae bub3 mutant strain, at 50.0 µM, active compounds read high
How it was run: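 Screening used yeast with an engineered genetic alteration affecting cell cycle control. Compound-exposed cultures were compared with vehicle cultures, and reduced growth was taken as inhibition.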

[6] = NCI Yeast Anticancer Drug Screen. Data for the mlh1 rad18 strain (AID 175); conditions: S. cerevisiae mlh1 rad18 strain growth inhibition; at 50.0 µM; active compounds read high
How it was run: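 Growth inhibition of the yeast strain was measured after compound exposure and expressed relative to vehicle-treated controls. The strain carries defined defects in DNA damage repair.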

SMILES	growth inhibition [1]	growth inhibition [2]	growth inhibition [3]	growth inhibition [4]	growth inhibition [5]	growth inhibition [6]
Cc1nc2c(N3CCCCC3)ncnc2o1	7.3%	-0.85%	-6.15%	-28.7%	-13.8%	4.05%
OC(C1CCCCCCCCCC1)C(O)C1CCCCCCCCCC1 (stereo unspecified)	-35.5%	-38.6%	2.8%	15.3%	-38%	-8.85%
CC1=NN(c2nc(N)nc(CO)n2)C(C)(C)C1	12.2%	5.75%	3.2%	5.55%	1%	-72.5%
CC1(C)OC2COC(CN(N=O)C(N)=O)C2O1 (stereo unspecified)	15.2%	-15.7%	-8.15%	-75%	-17.4%	5.75%
CC(=O)NC(C)(CO)C(=O)O (stereo unspecified)	22.6%	12.7%	19.4%	13.4%	7.35%	14.1%
CCCC(=O)NS(=O)(=O)c1ccc(C)cc1	2.85%	7.3%	3.45%	-24.9%	0.25%	5.75%
CC1C(O)C(c2ccccc2)(c2ccccc2)C(C)CN1C (stereo unspecified)	-5.65%	-4.95%	4.15%	4.65%	-2.6%	3.45%
COc1ccc(NC(=O)/C(Cc2cc(=O)oc3cc(O)ccc23)=N\NC(C)(C)C)c(OC)c1	-4.4%	2.8%	9.3%	4%	-1.8%	7.3%
Cc1ccc([N+](=O)[O-])c(N)c1	40.5%	27.4%	26.1%	18.9%	4.65%	26.4%
S=c1[nH]c(=S)c2[nH]cnc2[nH]1	-7.4%	-5.45%	-7.1%	-7.35%	-4.95%	-0.3%
N#Cc1ccccc1NC(=O)Nc1ccc(Cl)cc1Cl	16.4%	-7.35%	27%	-0.25%	4.35%	10.6%
CCOC(=O)NC	14.4%	1.6%	-19.6%	3.85%	-1%	9.8%
Cc1cc(=O)[nH]c(/N=C(/N)N(C)C)n1	4.15%	-10.8%	3%	11.4%	8.2%	5.05%
CC(=O)NOCC1NC(=O)C(CONC(C)=O)NC1=O (stereo unspecified)	14%	18.1%	-47.1%	-3.4%	-48.2%	-54.6%
O=C(/C(=C(/Br)I)c1ccccc1)c1ccccc1	-13.8%	16%	26.6%	14.1%	42.6%	28.4%
CSc1nc(COC(=O)NC(C)C)c(COC(=O)NC(C)C)n1Cc1ccccc1	2.45%	3.7%	1.35%	1.65%	5.4%	2.5%
CCOc1ccc(OCC)c(N)c1	-25.9%	2.1%	-2.5%	-44%	10.2%	-19.5%
CCCc1ccc(OCC(=O)O)c(OC)c1	-2.45%	-1.25%	0.95%	4.4%	-22.5%	-7.45%
O=C(Nc1ccc(F)cc1)C(Br)C(Br)c1ccccc1 (stereo unspecified)	91% (active)	88.2% (active)	93.9% (active)	49%	81.5% (active)	95.5% (active)
c1ccc(-c2cc(-c3cc(-c4ccccc4)n[nH]3)[nH]n2)cc1	-9.95%	-8.15%	-21.4%	-19.2%	-16.6%	-37.1%
c1ccc(-c2nc(-c3ccccn3)cc3ccccc23)cc1	-2.05%	-17.6%	10%	2.8%	5.4%	18.8%

SMILES	growth inhibition [1]	growth inhibition [2]	growth inhibition [3]	growth inhibition [4]	growth inhibition [5]	growth inhibition [6]
CC[N+]1(C)CCC(O)(c2ccccc2)C(C(=O)c2ccccc2)C1 (stereo unspecified)	3.5%	-6.1%	-5.55%	34.1%	6.1%	11.3%
Cc1ccc(C(=O)Nc2c(C)cccc2C)cc1	3.45%	-40.7%	13.5%	3.65%	-4.7%	-5.95%
CC1(c2cccc[n+]2Cc2ccccc2S(=O)(=O)[O-])OCCO1	5.5%	-3.6%	-8.95%	0.3%	-3.95%	-21.6%
COc1ccc(O)c(/C=N\N=C\c2cc(OC)ccc2O)c1	-1.25%	-1.15%	-2.3%	-22.5%	22.9%	-2.8%
C[Si](C)(C)C#CCOC=C1CC1	26%	-39.5%	-27.2%	9.15%	-11.7%	-34.5%
CC(C)(C)OC(=O)NC1CCCCC1NC(=O)C(=O)NC1CCCCC1NC(=O)OC(C)(C)C (stereo unspecified)	-17.1%	-18.7%	-14.8%	4.2%	-10.8%	-30.3%
CCn1c(=NC(=O)c2ccccc2O)sc2ccccc21	16.5%	4%	2.15%	17.9%	-5.7%	-3.05%
CC1(C)CC(C#N)CC(C)(C)N1O	1.9%	-0.75%	0.5%	-20.9%	-4.8%	-0.95%
CCN1CCCC(Nc2cc(C)nc(/N=C(\N)Nc3ccc(Cl)c(Cl)c3)n2)C1 (stereo unspecified)	97.2% (active)	98% (active)	98.4% (active)	87.3% (active)	96.1% (active)	98% (active)
Cc1csnn1	-12.7%	-17.9%	8.5%	-1.4%	-1.6%	-21.6%
Nc1ccc(CCCCc2ccc(Cl)cc2Cl)cc1	98.2% (active)	98.2% (active)	98.5% (active)	98.1% (active)	98% (active)	98% (active)
COc1ccc2c(c1)CC1(CC2)CCN(CCCN(C)C)CC1	-32.3%	-7.85%	-22.2%	10.6%	-9.7%	-42.3%
O=C1CCC(=O)c2cc(Br)ccc2N1	25.8%	11.8%	2.85%	13%	46.2%	23.1%
S=C1N(c2ccccc2)CCN1c1ccccc1	-15.2%	-14.9%	-21.9%	-17.2%	-18.9%	-2.65%
CC(C)(C)c1ccc(/C=N/NC(=O)c2cccnc2)cc1	0.55%	8.45%	4.15%	14.3%	11.3%	9.45%
CCc1nc(N)nc(N)c1-c1ccc2c(c1)nnn2CCc1ccccc1	11.2%	0.1%	3.6%	10.7%	5.05%	16.1%
COc1cc2c(c(OC)c1OC)C(=O)[C@@H](O)[C@H]2N	-10.4%	-31.9%	-13%	-25.5%	-23.8%	-41.5%
CCOC(=O)c1ccc2c(c1)Cc1c-2cc(Br)c(N)c1Br	78.5% (active)	3.1%	45%	9.15%	18.4%	47%
COc1cc(-c2cc(CCC(=O)Nc3ccccc3[N+](=O)[O-])n(-c3ccc([N+](=O)[O-])cc3[N+](=O)[O-])n2)ccc1O	-5.2%	-5.5%	-42.7%	31.8%	-4.65%	-27.7%
Cc1nccc2scc(S(=O)(=O)O)c12	22.6%	10.5%	12.1%	-12.8%	-13.7%	22.7%
